From PubChem BioAssay (NCATS)
Records with an inconclusive call do not appear. The source made the active and inactive calls. Calls follow the shape of the dose curve; as a rule, active = well fitted inhibition curve with a large enough effect; inconclusive = small, poorly fitted or top-dose-only effect; inactive = flat fitted curve, though single readings scatter.

test system: NIH3T3; experiment: Cytotoxic Profiling of Annotated Libraries Using Quantitative High-Throughput Screening (AID 1296008); settings: Five cell lines viability, CellTiter-Glo ATP luminescence, 48-72 h; max response: hits give low values; as to max response: % is scaled to controls: 0 for no effect and ±100 for the full control effect
Procedure, shortened: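 Cells exposed to compounds for 48 or 72 hr at 37 degrees Celsius. Viability read as ATP-coupled luminescence with CellTiter-Glo after 10 min at room temperature.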
Also: nearly all actives have a fitted effect of over 60% in size.

SMILES | outcome | max response
C[N+]1(CCC(C(N)=O)(c2ccccc2)c2ccccc2)CCCCC1 | inactive | 
O=C(CCl)c1ccc(Cl)cc1Cl |  | -36.1% (inactive)
Cc1c(Cl)c(=O)oc2cc(OP(=O)(OCCCl)OCCCl)ccc12 |  | -22.4% (inactive)
C[C@]12Cc3nonc3C[C@@H]1CC[C@@H]1[C@@H]2CC[C@@]2(C)[C@H]1CC[C@]2(C)O |  | -6.95% (inactive)
C#C[C@]1(O)CC[C@H]2[C@@H]3CCC4=CC(=O)CCC4=C3C=C[C@@]21CC |  | -4.44% (inactive)

test system: CRL-7250; experiment: qHTS assay to identify novel small-molecules to repurpose for Merkel cell carcinoma treatment (AID 1296009); settings: MCC and control cell lines, CellTiter-Glo viability, 72 h; at 44.8 µM (top of the series) unless noted
Procedure, shortened: (§1)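 CellTiter-Glo luminescence after 72 hr compound exposure at 37 degree celsius gave cell viability. Libraries NPC and MIPE were run as 8- and 11-point dose responses; RLUs normalized to DMSO (negative) and no-cell (cytotoxicity) controls.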

SMILES | outcome
Cc1[nH]c(C)c(Cl)c(=O)c1Cl | inactive [at 17.4 µM]
C[C@]12CCC(=O)C=C1[C@@H]1C[C@@H]1[C@H]1[C@@H]3[C@@H]4C[C@@H]4[C@@]4(CCC(=O)O4)[C@@]3(C)CC[C@@H]12 | inactive
C[C@H]1C[C@H]2[C@@H]3CCC4=CC(=O)C=C[C@]4(C)[C@@]3(Cl)[C@@H](O)C[C@]2(C)[C@@]1(O)C(=O)CO | inactive
CC(C)OC(=O)C(C(=O)OC(C)C)=C1SC=CS1 | inactive
Clc1ccc(Cn2c(CN3CCCC3)nc3ccccc32)cc1 | inactive
N[C@H](C(=O)O)[C@@H](O)c1ccc(O)c(O)c1 | inactive
COc1ccc(C(Cl)=C(c2ccc(OC)cc2)c2ccc(OC)cc2)cc1 | inactive
O=C(OCC(O)CO)c1ccccc1Nc1ccnc2cc(Cl)ccc12 (configuration not stated) | inactive
OC1C(O)C(O)C(O)C(O)C1O (configuration not stated) | inactive
Cc1c(C(=O)NN2CCCCC2)nn(-c2ccc(Cl)cc2Cl)c1-c1ccc(Cl)cc1 | inactive
CCN(CCCCOC(=O)c1ccc(OC)c(OC)c1)C(C)Cc1ccc(OC)cc1 (configuration not stated) | inactive
CCCc1cc(C(N)=S)ccn1 | inactive
CCCCNc1cc(C(=O)O)cc(S(N)(=O)=O)c1Oc1ccccc1 | inactive
Cc1c(N(C)C)c(=O)n(-c2ccccc2)n1C | inactive
OCCN1CCN(CCCN2c3ccccc3C=Cc3ccccc32)CC1 | inactive
CN1CCC(OC(c2ccccc2)c2ccccc2)CC1 | inactive
CCCCCCCC/C=C\CCCCCCCCN | inactive
COc1cc(NS(=O)(=O)c2ccc(N)cc2)ncn1 | inactive
Nc1c2c(nc3c1CCC3)CCCC2 | inactive
Cn1cnc2c1c(=O)[nH]c(=O)n2C | inactive
CCC(CN)=C(c1ccccc1)c1ccccc1 | inactive
O=C(O)COC(=O)Cc1ccccc1Nc1c(Cl)cccc1Cl | inactive
COc1ccc2[nH]c(S(=O)Cc3ncc(C)c(OC)c3C)nc2n1 (configuration not stated) | inactive
CC1(C)OC[C@@H](COC(=O)CCc2ccc(OC[C@@H](O)CNCCNC(=O)N3CCOCC3)cc2)O1 | inactive
CC(C)(C)C(=O)C(Oc1ccc(Cl)cc1)n1ccnc1 (configuration not stated) | inactive
Cc1nnc(C(=O)NC(C)(C)c2nc(C(=O)NCc3ccc(F)cc3)c(O)c(=O)n2C)o1 | inactive
COc1cc2[nH]c(=O)[nH]c(=O)c2cc1OC | inactive
CC1CCc2cc(F)cc3c(=O)c(C(=O)O)cn1c23 (configuration not stated) | inactive

test system: HACAT; experiment: as above; settings: MCC and control cell lines, CellTiter-Glo viability, 72 h; at 44.8 µM (top of the series) unless noted
Procedure, shortened: as §1

SMILES | outcome
O=C(CCl)c1ccc(Cl)cc1Cl | inactive
CC#C[C@]1(O)CC[C@H]2[C@@H]3C[C@H](C)C4=CC(=O)CC[C@]4(C)[C@H]3CC[C@@]21C | inactive
C[C@]12Cc3nonc3C[C@@H]1CC[C@@H]1[C@@H]2CC[C@@]2(C)[C@H]1CC[C@]2(C)O | inactive
C#C[C@]1(O)CC[C@H]2[C@@H]3CCC4=CC(=O)CCC4=C3C=C[C@@]21CC | inactive
